From a collection of fitness landscapes (doi:10.1126/science.1257360)
The full ranking holds about 140,000 sequences; the median of “enrichment ratio after two sorts for PhoP signalling” is about 0, and the highest 2% start at about 11. The entries come from a sample that favours the highest values as a whole.

B1: PhoQ; a variant is named by its letters at X, in order, P23837 (parent)
chain: MKKLLRLFFPLSLRVRFLLATAAVVLVLSLAYGMVALIGYSVSFDKTTFRLLRGESNLFYTLAKWENNKLHVELPENIDKQSPTMTLIYDENGQLLWAQRDVPWLMKMIQPDWLKSNGFHEIEADVNDTSLLLSGDHSIQQQLQEVREDDDDAEMTHSVAVNVYPATSRMPKLTIVVVDTIPVELKSSYMVWSWFIYVLSANLLLVIPLLWVAAWWSLRPIEALAKEVRELEEHNRELLNPATTRELTSLVRNLNRLLKSERERYDKYRTTLTDLTHSLKTPLXXLQXXLRSLRSEKMSVSDAEPVMLEQISRISQQIGYYLHRASMRGGTLLSRELHPVAPLLDNLTSALNKVYQRKGVNISLDISPEISFVGEQNDFVEVMGNVLDNACKYCLEFVEISARQTDEHLYIVVEDDGPGIPLSKREVIFDRGQRVDTLRPGQGVGLAVAREITEQYEGKIVAGESMLGGARMEVIFGRQHSAPKDE

Variants of: B1
Experiment: enrichment ratio after two sorts for PhoP signalling (ratio (wild type AVST 3.29)); higher = more functional
Conditions: with PhoP (E. coli)

Row | Variant | enrichment ratio
1 | TGVE | ≤ 0.25
2 | HYPL | ≤ 0.25
3 | AGIC | 3.1
4 | RPIA | ≤ 0.25
5 | TYVT | ≤ 0.25
6 | AHFF | ≤ 0.25
7 | HDNT | ≤ 0.25
8 | WSHN | ≤ 0.25
9 | PSPA | ≤ 0.25
10 | LQDQ | ≤ 0.25
11 | WDVC | ≤ 0.25
12 | DEVE | ≤ 0.25
13 | QQWV | 11.8
14 | QSWV | 22.9
15 | MMAV | 5.57
16 | QRWV | ≤ 0.25
17 | QQVK | ≤ 0.25
18 | TSAV | 16.5
19 | QGMV | 23.6
20 | QLWV | ≤ 0.25
21 | QGMS | ≤ 0.25
22 | QGIV | ≤ 0.25
23 | KSAV | ≤ 0.25
24 | QPWV | ≤ 0.25

Row | Variant | enrichment ratio
25 | IYAV | ≤ 0.25
26 | IMHI | ≤ 0.25
27 | VVLM | 3.83
28 | DISV | ≤ 0.25
29 | ASKR | ≤ 0.25
30 | NKAS | ≤ 0.25
31 | ETLP | ≤ 0.25
32 | QAKK | ≤ 0.25
33 | YNYA | ≤ 0.25
34 | WNDE | ≤ 0.25
35 | FFMI | ≤ 0.25
36 | QAYI | 8.06
37 | QAYV | 12.6
38 | QGMW | ≤ 0.25
39 | QGMI | 19.9
40 | KAYV | ≤ 0.25
41 | WHSE | ≤ 0.25
42 | PFWH | ≤ 0.25
43 | WKDV | ≤ 0.25
44 | GNNT | ≤ 0.25
45 | GNLA | 7.72
46 | GNLT | 16.5
47 | GNHF | ≤ 0.25
48 | GTCI | 11.7

Row | Variant | enrichment ratio
49 | GTCK | ≤ 0.25
50 | GTCA | ≤ 0.25
51 | GNCI | 14.4
52 | GNYI | ≤ 0.25
53 | DCAI | ≤ 0.25
54 | WVLT | ≤ 0.25
55 | WFHM | ≤ 0.25
56 | TILT | 2.41
57 | RNAL | ≤ 0.25
58 | MLVQ | ≤ 0.25
59 | VEVV | 2.45
60 | YEIT | ≤ 0.25
61 | KFTH | ≤ 0.25
62 | HGCC | ≤ 0.25
63 | FGCC | 13.2
64 | SGCC | 14.2
65 | TGCC | 21.5
66 | QGCC | ≤ 0.25
67 | AGCC | 16.1
68 | AICC | 5.26
69 | NGCC | ≤ 0.25
70 | FGCH | ≤ 0.25
71 | SGCH | 8.61
72 | SGFH | ≤ 0.25

Row | Variant | enrichment ratio
73 | GGCC | 1.09
74 | EIKT | ≤ 0.25
75 | ELGV | ≤ 0.25
76 | GQWY | ≤ 0.25
77 | AMER | ≤ 0.25
78 | SFYL | ≤ 0.25
79 | SREH | ≤ 0.25
80 | GSFE | ≤ 0.25
81 | CYLP | ≤ 0.25
82 | LTCC | ≤ 0.25
83 | FDCC | ≤ 0.25
84 | TDCC | 12.6
85 | FVLE | ≤ 0.25
86 | KTTE | ≤ 0.25
87 | PKGP | 4.39
88 | TKLF | 18
89 | QCLF | ≤ 0.25
90 | ADLF | ≤ 0.25
91 | GCLF | 13.2
92 | STLF | 14.6
93 | HKLF | ≤ 0.25
94 | AKLF | 7.81
95 | FQLF | 6.28
96 | AQLF | 15.8

Row | Variant | enrichment ratio
97 | KYLF | ≤ 0.25
98 | KCLF | ≤ 0.25
99 | SPLF | ≤ 0.25
100 | LCCL | ≤ 0.25
101 | GKCT | ≤ 0.25
102 | RRGY | ≤ 0.25
103 | FMSK | ≤ 0.25
104 | EQLF | ≤ 0.25
105 | SLLF | 0.885
106 | SRLF | ≤ 0.25
107 | AILF | 2.9
108 | SELF | 13.1
109 | YTLF | 6.76
110 | SQLF | 12.6
111 | GTLF | 11.4
112 | DPLF | ≤ 0.25
113 | GYLF | ≤ 0.25
114 | TTLF | 4.92
115 | ATLF | 13.9
116 | YMKT | ≤ 0.25
117 | QAAW | ≤ 0.25
118 | WQED | ≤ 0.25
119 | NQDM | ≤ 0.25
120 | IYQN | ≤ 0.25

Row | Variant | enrichment ratio
121 | DQIN | ≤ 0.25
122 | HPPT | ≤ 0.25
123 | DIGD | ≤ 0.25
124 | SIGR | 1.85
125 | SITR | 11.4
126 | EQMS | ≤ 0.25
127 | SISR | 6.33
128 | SIMK | 28.9
129 | SQMS | 17.9
130 | KYSK | ≤ 0.25
131 | STMK | 9.3
132 | NQMS | ≤ 0.25
133 | KYTR | ≤ 0.25
134 | SISK | 12.1
135 | SQMK | ≤ 0.25
136 | DTPY | ≤ 0.25
137 | IRAT | ≤ 0.25
138 | KYIW | ≤ 0.25
139 | VAVA | ≤ 0.25
140 | AHMQ | ≤ 0.25
141 | IGMY | ≤ 0.25
142 | KQNT | ≤ 0.25
143 | QIGW | ≤ 0.25
144 | KYTS | ≤ 0.25

Row | Variant | enrichment ratio
145 | SQTI | 13.3
146 | SQTA | 0.808
147 | SIDW | ≤ 0.25
148 | SIGD | 7.24
149 | KYLA | ≤ 0.25
150 | KYTA | ≤ 0.25
151 | SFTI | ≤ 0.25
152 | SIFA | ≤ 0.25
153 | SITS | 11.6
154 | SITA | 20
155 | SILA | 16.9
156 | AKHI | ≤ 0.25
157 | WPAY | ≤ 0.25
158 | GVTN | ≤ 0.25
159 | NYMC | ≤ 0.25
160 | ICGD | ≤ 0.25
161 | LGEW | ≤ 0.25
162 | SQAN | 6.83
163 | EDDL | ≤ 0.25
164 | SSTI | 13.8
165 | KSTS | ≤ 0.25
166 | SQTS | 11.8
167 | SIKQ | ≤ 0.25
168 | SISA | 11.9

Row | Variant | enrichment ratio
169 | SIMS | 12.1
170 | SSWI | 2.38
171 | KYMS | ≤ 0.25
172 | SIYI | ≤ 0.25
173 | FQTS | ≤ 0.25
174 | SSLY | 8.15
175 | KYSA | ≤ 0.25
176 | DYKN | ≤ 0.25
177 | KNRG | ≤ 0.25
178 | IQKG | ≤ 0.25
179 | SNAN | 6.54
180 | EFAY | ≤ 0.25
181 | SIWD | 14
182 | KYAK | ≤ 0.25
183 | SIAK | 11.2
184 | NQTC | ≤ 0.25
185 | SPWD | ≤ 0.25
186 | SILY | ≤ 0.25
187 | SITI | 19.7
188 | SQTC | 20.9
189 | KYTI | ≤ 0.25
190 | KYWD | ≤ 0.25
191 | WIAK | ≤ 0.25
192 | IQTC | ≤ 0.25

Row | Variant | enrichment ratio
193 | ELMG | ≤ 0.25
194 | HETM | ≤ 0.25
195 | NFED | ≤ 0.25
196 | DCAY | ≤ 0.25
197 | KYSH | ≤ 0.25
198 | QGAE | ≤ 0.25
199 | FIVP | ≤ 0.25
200 | FWLL | ≤ 0.25
201 | PSSI | ≤ 0.25
202 | QLYR | 0.63
203 | YEWP | ≤ 0.25
204 | IVFG | ≤ 0.25
205 | STMS | 15.6
206 | SPMS | ≤ 0.25
207 | SWMS | ≤ 0.25
208 | NWMF | ≤ 0.25
209 | NGSQ | ≤ 0.25
210 | AGSR | ≤ 0.25
211 | AGSQ | 12.9
212 | TGSQ | 25.1
213 | AGGK | ≤ 0.25
214 | RGSQ | ≤ 0.25
215 | LDTG | ≤ 0.25
216 | DEHI | ≤ 0.25

Row | Variant | enrichment ratio
217 | FAGW | ≤ 0.25
218 | HEIN | ≤ 0.25
219 | EYTQ | ≤ 0.25
220 | STMN | 2.85
221 | AQMN | 38.4
222 | SPMN | ≤ 0.25
223 | AIMN | 5.77
224 | SQMN | 25.3
225 | AQKN | ≤ 0.25
226 | YRVY | ≤ 0.25
227 | YKWQ | ≤ 0.25
228 | AEEA | ≤ 0.25
229 | AELD | 11.4
230 | APLF | ≤ 0.25
231 | AELM | 2.01
232 | AELF | 16.2
233 | AEGD | 0.253
234 | AEQN | 21.7
235 | AEEN | ≤ 0.25
236 | AEQV | 12.7
237 | AILD | ≤ 0.25
238 | AQQV | ≤ 0.25
239 | AEYN | ≤ 0.25
240 | MEFK | 1.13

Row | Variant | enrichment ratio
241 | WLKT | ≤ 0.25
242 | LQAS | ≤ 0.25
243 | AELW | 11.4
244 | AEFP | ≤ 0.25
245 | AHLW | ≤ 0.25
246 | AELY | 9.13
247 | AEFA | 0.58
248 | AELK | 11.5
249 | AEWI | ≤ 0.25
250 | AILW | ≤ 0.25
251 | AELA | 18.7
252 | AEFS | 19
253 | AEPA | ≤ 0.25
254 | AELS | 10.7
255 | SDLA | 1.18
256 | VFRG | ≤ 0.25
257 | LTPC | ≤ 0.25
258 | YIFI | ≤ 0.25
259 | AIGN | 6.31
260 | AEDK | ≤ 0.25
261 | AEGN | 12.2
262 | AELV | 24.4
263 | AELP | ≤ 0.25
264 | AELI | 30.6

Row | Variant | enrichment ratio
265 | AEWN | ≤ 0.25
266 | AEHK | ≤ 0.25
267 | AELN | 12.5
268 | AECN | 6.19
269 | AHGN | ≤ 0.25
270 | AVWD | ≤ 0.25
271 | EYSC | ≤ 0.25
272 | PPHG | ≤ 0.25
273 | ISCM | 2.52
274 | EMGW | ≤ 0.25
275 | YGNI | ≤ 0.25
276 | VDAC | ≤ 0.25
277 | QMES | ≤ 0.25
278 | CLVG | ≤ 0.25
279 | FPHK | ≤ 0.25
280 | WEIR | ≤ 0.25
281 | MELH | 6.92
282 | AEYR | ≤ 0.25
283 | AENI | ≤ 0.25
284 | AELH | 11.9
285 | QELH | ≤ 0.25
286 | AENS | 16
287 | AELL | 12.1
288 | GSMR | ≤ 0.25

Row | Variant | enrichment ratio
289 | VMYM | ≤ 0.25
290 | VVSV | ≤ 0.25
291 | RPHF | ≤ 0.25
292 | TIYY | ≤ 0.25
293 | NMAI | ≤ 0.25
294 | KMAI | ≤ 0.25
295 | WIAI | ≤ 0.25
296 | TIAI | 11.7
297 | KYAI | ≤ 0.25
298 | AIAI | 12.7
299 | AKAI | 5.1
300 | TIAT | 10.2
301 | SIYY | ≤ 0.25
302 | SIAI | 11.6
303 | AMAI | 14.3
304 | VKNM | ≤ 0.25
305 | NFFL | ≤ 0.25
306 | GWNK | ≤ 0.25
